Several values for one entry are separate records, joined by “and”; a condition that tells them apart may be missing. Equal values may be shown once. Results filed as inconclusive are left out. Where a call stands in place of a potency, no number is given. Values without a mark were called inactive. Activity calls are given as the source filed them. Calls follow the shape of the dose curve; as a rule, active = well fitted cell-killing curve with a large enough effect in the repeat runs; inconclusive = weak or mixed curves, or effect the other way; inactive = flat fitted curve, though single readings scatter.
Columns and labels:
[1] = cAMP Responsive Elements (CRE) small molecule antagonists, cell-based qHTS assay: qHTS cell viability counter screen (AID 2060913); also: nearly all actives have a fitted effect of over 40% in size
In short: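 Cytotoxicity counter screen multiplexed with the CRE-bla antagonist read: HEK293T cells in DMEM with dialyzed FBS and 25 mM HEPES were treated 3 hrs under 0.25 uM final NKH477, then viability measured by CellTiter-Glo luminescence.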

[2] = cAMP Responsive Elements (CRE) small molecule agonists, cell-based qHTS assay: qHTS cell viability counter screen (AID 2060914);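 also: viability read after 3 h of compound exposure; nearly all actives have a fitted effect of over 50% in size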
In short: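 HEK 293T CRE-bla; DMEM + 10% dialyzed FBS, 25 mM HEPES; 18 h pre-incubation; compound 3 h, 37 °C/5% CO2; CellTiter-Glo added after reporter read; luminescence after 30 min RT.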
Potency is read from the fitted curve at half-maximal effect.

O=C1c2ccccc2C(=O)c2ccccc21
viability change, negative = cytotoxic [1]: 7.37% [at 18.9 µM]
activity change, negative = cytotoxicity [2]: 0.739% [at 18.9 µM]

CN=C=O
Potency [1]: inactive
Potency [2]: inactive

COc1ccc(CO)cc1
Potency [1]: inactive
Potency [2]: inactive

Nc1ccc(N=Nc2ccc(-c3ccc(N=Nc4c(S(=O)(=O)O)cc5cc(S(=O)(=O)O)c(N=Nc6ccccc6)c(O)c5c4N)cc3)cc2)c(N)c1
Potency [1]: inactive
Potency [2]: inactive

OCC(O)CCl (stereo unspecified)
Potency [1]: inactive
Potency [2]: inactive

Cc1cccc(N)c1N
Potency [1]: inactive
Potency [2]: inactive

O=NN1CCCCCC1
Potency [1]: inactive
Potency [2]: inactive

CC(=O)c1ccc(-c2ccccc2)cc1
Potency [1]: inactive
Potency [2]: inactive

ClCC(Cl)(Cl)Cl
Potency [1]: inactive
Potency [2]: inactive

Nc1ccccc1C(=O)OCC(O)CO (stereo unspecified)
Potency [1]: inactive
Potency [2]: inactive

CCC1(c2ccccc2)C(=O)N(COC)C(=O)N(COC)C1=O
Potency [1]: inactive
Potency [2]: inactive

CCC(=O)C(CCN(C)C)(c1ccccc1)c1ccccc1
Potency [1]: inactive
Potency [2]: inactive

CCOP(=S)(OCC)SCSc1cc(Cl)ccc1Cl
Potency [1]: inactive
Potency [2]: inactive

O=C(O)C(Br)(Br)Br
Potency [1]: inactive
Potency [2]: inactive

[C-]1=CC=CC1.[Cl][Zr+2][Cl].c1cc[cH-]c1
Potency [1]: inactive
Potency [2]: inactive

CCOP(=O)(OCC)Oc1nc(Cl)c(Cl)cc1Cl
Potency [1]: inactive
Potency [2]: inactive

CCCCC(C#N)(Cn1cncn1)c1ccc(Cl)cc1 (stereo unspecified)
Potency [1]: inactive
Potency [2]: inactive

O=C(CBr)OCc1ccccc1
Potency [1]: inactive
Potency [2]: inactive

CC(C)C(=O)OCC(C)(C)C(OC(=O)C(C)C)C(C)C (stereo unspecified)
Potency [1]: inactive
Potency [2]: inactive

O=c1[nH]c2ccccc2n1C1CCN(CCCC(c2ccc(F)cc2)c2ccc(F)cc2)CC1
Potency [1]: inactive
Potency [2]: inactive

C[C@]12CCC(=O)C=C1CC[C@@H]1[C@@H]2CC[C@]2(C)C(=O)CC[C@@H]12
Potency [1]: inactive
Potency [2]: inactive

O=[N+]([O-])c1ccc(Oc2ccc(C(F)(F)F)cc2[N+](=O)[O-])cc1
Potency [1]: inactive
Potency [2]: inactive

C1CN2CCN1CC2
Potency [1]: inactive
Potency [2]: inactive

CCCCNP(N)(N)=S
Potency [1]: inactive
Potency [2]: inactive

Nc1ccccc1C(=O)Oc1ccc2ccccc2c1
Potency [1]: inactive
Potency [2]: inactive

CC(=O)CC(c1ccc(Cl)cc1)c1c(O)c2ccccc2oc1=O (stereo unspecified)
Potency [1]: inactive
Potency [2]: inactive

CCCCCCCCCCCCCCCC[n+]1ccccc1
Potency [1]: 57 µM (active) and 54.5 µM (active) and 56.2 µM (active)
Potency [2]: 47.9 µM (active) [middle of 4 runs]

COP(=S)(Oc1cc(Cl)c(Br)cc1Cl)c1ccccc1 (stereo unspecified)
Potency [1]: inactive
Potency [2]: inactive

O=NN1CCCC1
Potency [1]: inactive
Potency [2]: inactive

CC(C)C(Br)C(=O)NC(N)=O (stereo unspecified)
Potency [1]: inactive
Potency [2]: inactive

COC(=O)c1ccccc1S(=O)(=O)NC(=O)N(C)c1nc(C)nc(OC)n1
Potency [1]: inactive
Potency [2]: inactive

N#CC(O)c1ccccc1 (stereo unspecified)
Potency [1]: inactive
Potency [2]: inactive

Cc1cccc2sc3nncn3c12
Potency [1]: inactive
Potency [2]: inactive

Clc1nc(Cl)nc(Nc2ccccc2Cl)n1
Potency [1]: inactive
Potency [2]: inactive

CCCCN(CCCC)N=O
Potency [1]: inactive
Potency [2]: inactive

Clc1ccc(Cl)c(Cl)c1
Potency [1]: inactive
Potency [2]: inactive

C=CCN1CC[C@]23CCCC[C@H]2[C@H]1Cc1ccc(O)cc13
Potency [1]: inactive
Potency [2]: inactive

CC(C)CCCCCCOC(=O)c1ccccc1C(=O)OCCCCCCC(C)C
Potency [1]: inactive
Potency [2]: inactive

CCCC(C)(COC(N)=O)COC(N)=O
Potency [1]: inactive
Potency [2]: inactive

CCC1(CCC(C)C)C(=O)NC(=O)NC1=O
Potency [1]: inactive
Potency [2]: inactive

[Cl-].[Cl-].[Hg+2]
Potency [1]: 19.2 µM (active) and 8.63 µM (active)
Potency [2]: 21.6 µM (active) and 12.2 µM (active)

CN
Potency [1]: inactive
Potency [2]: inactive

CCN[C@@H](C)Cc1ccccc1
Potency [1]: inactive
Potency [2]: inactive

CCC/C(=N\OCC)C1=C(O)CC(CC(C)SCC)CC1=O (stereo unspecified)
Potency [1]: inactive
Potency [2]: inactive

C[C@@H]1CC[C@H]2[C@@H](C)C(=O)O[C@@H]3O[C@@]4(C)CC[C@@H]1[C@]32OO4
Potency [1]: inactive
Potency [2]: inactive

C[C@@H]1C[C@@H]([C@H](O)CC2CC(=O)NC(=O)C2)C(=O)[C@@H](C)C1
Potency [1]: inactive
Potency [2]: inactive

c1ccc2c(c1)CCCC2
Potency [1]: inactive
Potency [2]: inactive

Fc1ccc(C2(Cn3cncn3)OC2c2ccccc2Cl)cc1 (stereo unspecified)
Potency [1]: inactive
Potency [2]: inactive

CC(C)(C)c1ccc(CCOc2ncnc3ccccc23)cc1
Potency [1]: inactive
Potency [2]: inactive

[O-][Cl+3]([O-])([O-])O
Potency [1]: inactive
Potency [2]: inactive

ClC(Cl)=C(c1ccc(Cl)cc1)c1ccc(Cl)cc1
Potency [1]: inactive
Potency [2]: inactive

COP(=O)(OC)SCn1c(=O)oc2cc(Cl)cnc21
Potency [1]: inactive
Potency [2]: inactive

CCCCCCBr
Potency [1]: inactive
Potency [2]: inactive

CCCCCCOC(=O)c1ccccc1C(=O)OCCCCCC
Potency [1]: inactive
Potency [2]: inactive

C#CCC1=C(C)C(OC(=O)C2C(C=C(C)C)C2(C)C)CC1=O (stereo unspecified)
Potency [1]: inactive
Potency [2]: inactive

C=CC(=O)OCCCCCC(C)C
Potency [1]: inactive
Potency [2]: inactive

CCCCCCCCCCBr
Potency [1]: inactive
Potency [2]: inactive

CC[N+](=O)[O-]
Potency [1]: inactive
Potency [2]: inactive
